Reference: the supplement of paper PMC10849652
Targets with a hit are over-represented here; the source holds about 8,800 in all. About 0.5% of all pairs of compound and target were hits. A number with no mark means an inactive call.

compound: O=C(CCCCCCC(=O)Nc1ccccc1)NO [vorinostat]; assay: log2 fold change, soluble protein after heating vs DMSO (PISA); higher = thermal stabilisation; K562 lysate, 10 uM; active = over 0.2 and 3.5 SD of the protein, either way, in both replicates (recomputed)
Outline: (§1)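 Dounce homogenisation of K562 pellets in PBS pH 7.4 with 1 mM MgCl2 produced a crude extract, used at 1 mg/mL protein. Exposure to 10 μM compound lasted 30 min, and aliquots were then heated for 3 min across 48°C-58°C, pooled and brought to 0.5% NP-40 at 4°C. The supernatant after 21,000xg for 90 min was quantified by TMTpro 16plex LC-MS/MS with channel sums equalised. Duplicate values are given as log-two fold change in thermal stability relative to solvent controls.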

Chain of UniProt Q8N6R0 (Q8N6R0 whole entry, looked up): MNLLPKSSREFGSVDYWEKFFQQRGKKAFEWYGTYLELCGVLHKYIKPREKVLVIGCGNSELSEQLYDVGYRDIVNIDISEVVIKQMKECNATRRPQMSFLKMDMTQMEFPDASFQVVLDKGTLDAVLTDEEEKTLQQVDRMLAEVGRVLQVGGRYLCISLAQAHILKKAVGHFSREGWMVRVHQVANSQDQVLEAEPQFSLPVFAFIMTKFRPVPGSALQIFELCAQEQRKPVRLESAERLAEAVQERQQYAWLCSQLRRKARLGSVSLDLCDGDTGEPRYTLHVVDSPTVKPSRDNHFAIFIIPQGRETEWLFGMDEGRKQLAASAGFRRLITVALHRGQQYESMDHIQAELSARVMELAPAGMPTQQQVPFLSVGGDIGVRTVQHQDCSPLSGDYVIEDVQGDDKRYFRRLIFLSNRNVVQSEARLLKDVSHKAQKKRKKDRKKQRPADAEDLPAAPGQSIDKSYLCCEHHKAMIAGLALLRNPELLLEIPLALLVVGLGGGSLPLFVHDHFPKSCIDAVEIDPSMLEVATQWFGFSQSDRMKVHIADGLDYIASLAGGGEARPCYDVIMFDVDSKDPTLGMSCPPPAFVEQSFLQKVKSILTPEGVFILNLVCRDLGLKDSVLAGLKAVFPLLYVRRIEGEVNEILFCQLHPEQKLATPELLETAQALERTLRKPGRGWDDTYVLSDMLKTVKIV
Chain of UniProt Q6PIJ6 (Q6PIJ6 whole entry, looked up): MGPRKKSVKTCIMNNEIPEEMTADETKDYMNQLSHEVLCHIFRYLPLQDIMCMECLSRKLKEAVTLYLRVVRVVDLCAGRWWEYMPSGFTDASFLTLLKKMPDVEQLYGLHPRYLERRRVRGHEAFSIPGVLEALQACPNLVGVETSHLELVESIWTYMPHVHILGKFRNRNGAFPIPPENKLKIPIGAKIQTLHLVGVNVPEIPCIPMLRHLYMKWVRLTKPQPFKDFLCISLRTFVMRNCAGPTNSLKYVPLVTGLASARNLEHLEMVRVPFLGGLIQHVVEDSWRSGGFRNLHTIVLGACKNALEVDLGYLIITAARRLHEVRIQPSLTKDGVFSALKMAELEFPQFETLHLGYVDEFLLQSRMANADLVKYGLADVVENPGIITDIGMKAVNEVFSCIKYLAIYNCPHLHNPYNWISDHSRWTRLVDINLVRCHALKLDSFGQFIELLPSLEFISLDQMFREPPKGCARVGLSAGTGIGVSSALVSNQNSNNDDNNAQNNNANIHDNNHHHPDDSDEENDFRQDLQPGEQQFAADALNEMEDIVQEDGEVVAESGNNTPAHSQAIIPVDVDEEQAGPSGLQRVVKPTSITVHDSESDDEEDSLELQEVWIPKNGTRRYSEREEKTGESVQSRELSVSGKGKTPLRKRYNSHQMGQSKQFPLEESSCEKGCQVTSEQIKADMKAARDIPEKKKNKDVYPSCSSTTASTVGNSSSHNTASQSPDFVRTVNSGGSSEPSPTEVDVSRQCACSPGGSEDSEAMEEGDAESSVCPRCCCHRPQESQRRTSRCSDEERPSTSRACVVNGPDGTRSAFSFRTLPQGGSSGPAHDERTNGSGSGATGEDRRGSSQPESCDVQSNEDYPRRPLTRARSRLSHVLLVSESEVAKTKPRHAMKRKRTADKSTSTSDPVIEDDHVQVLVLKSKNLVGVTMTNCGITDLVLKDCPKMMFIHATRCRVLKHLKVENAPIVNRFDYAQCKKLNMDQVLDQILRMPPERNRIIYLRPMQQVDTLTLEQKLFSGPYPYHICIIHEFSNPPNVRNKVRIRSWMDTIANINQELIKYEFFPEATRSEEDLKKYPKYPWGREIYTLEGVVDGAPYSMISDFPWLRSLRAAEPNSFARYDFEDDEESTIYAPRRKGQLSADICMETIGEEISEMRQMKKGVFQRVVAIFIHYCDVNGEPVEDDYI
Chain of UniProt Q9GZT9 (Q9GZT9 whole entry, looked up): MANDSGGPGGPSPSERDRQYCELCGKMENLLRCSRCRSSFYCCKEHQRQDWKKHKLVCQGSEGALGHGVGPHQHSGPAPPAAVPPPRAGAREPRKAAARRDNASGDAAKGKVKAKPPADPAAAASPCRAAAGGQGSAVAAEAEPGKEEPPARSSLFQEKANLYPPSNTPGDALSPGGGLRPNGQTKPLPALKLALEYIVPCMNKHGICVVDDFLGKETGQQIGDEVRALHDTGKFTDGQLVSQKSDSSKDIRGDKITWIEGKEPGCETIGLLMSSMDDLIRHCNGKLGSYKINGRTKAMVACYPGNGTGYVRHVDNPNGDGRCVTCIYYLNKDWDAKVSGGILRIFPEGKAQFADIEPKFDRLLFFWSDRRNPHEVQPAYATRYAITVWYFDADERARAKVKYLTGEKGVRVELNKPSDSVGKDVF
Chain of UniProt Q9NR50 (Q9NR50 whole entry, looked up): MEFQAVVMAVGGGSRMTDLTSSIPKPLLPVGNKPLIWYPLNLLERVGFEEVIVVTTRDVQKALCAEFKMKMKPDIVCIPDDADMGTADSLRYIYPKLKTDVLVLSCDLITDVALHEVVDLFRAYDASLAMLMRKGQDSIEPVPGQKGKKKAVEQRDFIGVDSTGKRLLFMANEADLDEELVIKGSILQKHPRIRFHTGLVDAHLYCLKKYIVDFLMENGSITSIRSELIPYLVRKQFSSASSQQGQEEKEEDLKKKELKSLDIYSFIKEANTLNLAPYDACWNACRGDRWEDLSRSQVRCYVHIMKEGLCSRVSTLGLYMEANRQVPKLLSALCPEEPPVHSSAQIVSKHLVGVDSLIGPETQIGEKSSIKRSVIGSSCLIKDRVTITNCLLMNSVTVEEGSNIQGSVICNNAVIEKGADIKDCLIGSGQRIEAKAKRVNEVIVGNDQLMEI
Chain of UniProt O75521 (O75521 whole entry, looked up): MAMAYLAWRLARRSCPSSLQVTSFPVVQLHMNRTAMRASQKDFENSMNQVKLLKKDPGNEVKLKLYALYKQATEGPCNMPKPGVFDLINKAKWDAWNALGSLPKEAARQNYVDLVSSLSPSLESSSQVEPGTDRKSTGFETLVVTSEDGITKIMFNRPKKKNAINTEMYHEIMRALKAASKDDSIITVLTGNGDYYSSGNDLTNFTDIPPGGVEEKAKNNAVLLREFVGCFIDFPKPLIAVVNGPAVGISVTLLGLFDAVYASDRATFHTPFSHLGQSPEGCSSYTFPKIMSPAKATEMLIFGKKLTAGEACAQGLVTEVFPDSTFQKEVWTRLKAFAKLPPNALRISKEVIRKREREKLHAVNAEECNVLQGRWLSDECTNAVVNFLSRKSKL
Chain of UniProt Q8IV48 (Q8IV48 whole entry, looked up): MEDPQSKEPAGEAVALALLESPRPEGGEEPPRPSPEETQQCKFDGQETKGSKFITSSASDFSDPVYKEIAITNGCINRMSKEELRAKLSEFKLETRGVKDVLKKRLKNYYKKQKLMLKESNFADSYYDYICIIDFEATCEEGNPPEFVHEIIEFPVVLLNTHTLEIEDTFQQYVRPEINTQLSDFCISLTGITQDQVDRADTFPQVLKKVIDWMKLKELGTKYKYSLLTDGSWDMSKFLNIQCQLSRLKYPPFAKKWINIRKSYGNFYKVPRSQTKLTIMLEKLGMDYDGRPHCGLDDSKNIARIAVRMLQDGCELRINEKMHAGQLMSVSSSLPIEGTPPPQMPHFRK
Chain of UniProt O95466 (O95466 whole entry, looked up): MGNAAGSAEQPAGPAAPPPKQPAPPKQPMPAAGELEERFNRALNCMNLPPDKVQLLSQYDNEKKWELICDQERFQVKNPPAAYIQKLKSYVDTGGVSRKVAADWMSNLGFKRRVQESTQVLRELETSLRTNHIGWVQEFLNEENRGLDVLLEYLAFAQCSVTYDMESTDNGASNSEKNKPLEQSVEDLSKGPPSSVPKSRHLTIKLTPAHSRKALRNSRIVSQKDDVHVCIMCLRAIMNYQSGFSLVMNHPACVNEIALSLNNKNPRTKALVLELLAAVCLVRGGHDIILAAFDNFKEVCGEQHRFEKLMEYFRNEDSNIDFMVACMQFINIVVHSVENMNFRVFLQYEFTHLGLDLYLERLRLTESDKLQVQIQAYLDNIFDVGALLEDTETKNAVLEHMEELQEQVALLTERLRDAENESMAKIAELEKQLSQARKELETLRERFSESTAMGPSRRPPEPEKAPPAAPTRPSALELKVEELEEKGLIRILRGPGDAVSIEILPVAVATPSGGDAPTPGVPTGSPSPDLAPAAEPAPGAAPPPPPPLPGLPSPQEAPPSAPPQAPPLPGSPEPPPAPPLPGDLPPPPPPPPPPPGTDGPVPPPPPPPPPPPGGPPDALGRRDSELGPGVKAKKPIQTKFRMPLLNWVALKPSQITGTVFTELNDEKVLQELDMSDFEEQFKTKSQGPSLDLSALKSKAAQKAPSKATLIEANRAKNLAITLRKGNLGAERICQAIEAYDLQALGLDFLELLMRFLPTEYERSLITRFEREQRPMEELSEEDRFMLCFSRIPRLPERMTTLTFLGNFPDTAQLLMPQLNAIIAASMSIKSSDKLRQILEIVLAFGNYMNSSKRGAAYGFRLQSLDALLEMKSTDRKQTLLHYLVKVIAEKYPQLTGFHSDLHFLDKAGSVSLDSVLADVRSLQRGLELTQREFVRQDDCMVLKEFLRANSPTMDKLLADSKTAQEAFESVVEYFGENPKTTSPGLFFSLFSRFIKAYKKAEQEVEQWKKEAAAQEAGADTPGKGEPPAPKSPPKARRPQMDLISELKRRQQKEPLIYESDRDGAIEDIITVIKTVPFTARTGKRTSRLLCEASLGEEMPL
Chain of UniProt Q15125 (Q15125 whole entry, looked up): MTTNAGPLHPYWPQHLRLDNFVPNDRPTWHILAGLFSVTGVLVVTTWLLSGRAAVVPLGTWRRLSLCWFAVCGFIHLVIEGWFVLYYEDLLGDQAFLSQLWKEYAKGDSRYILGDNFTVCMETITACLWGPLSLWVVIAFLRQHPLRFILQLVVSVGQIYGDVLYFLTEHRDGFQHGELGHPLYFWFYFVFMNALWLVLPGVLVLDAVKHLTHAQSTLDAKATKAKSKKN
Chain of UniProt P41567 (P41567 whole entry, looked up): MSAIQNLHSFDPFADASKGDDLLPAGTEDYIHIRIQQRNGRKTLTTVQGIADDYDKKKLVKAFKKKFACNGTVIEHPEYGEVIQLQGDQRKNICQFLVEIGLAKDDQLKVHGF

Row | Target | log2 fold change
1 | EIF1 (UniProt P41567) | 0.12
2 | EEF1AKNMT (UniProt Q8N6R0) | -0.414 (active)
3 | ECI2 (UniProt O75521) | 0.146
4 | FBLL1 (UniProt A6NHQ2) | 0.094
5 | FUBP3 (UniProt Q96I24) | -0.325 (active)
6 | DYRK1A (UniProt Q13627) | -0.253
7 | DYNC1I2 isoform 5 (UniProt Q13409) | 0.126
8 | FARSA (UniProt Q9Y285) | 0.381 (active)
9 | EIF2B3 (UniProt Q9NR50) | -0.244 (active)
10 | FAM118A (UniProt Q9NWS6) | -0.834 (active)
11 | FBXO38 (UniProt Q6PIJ6) | -0.393
12 | EAPP (UniProt Q56P03) | 0.029
13 | ERI1 (UniProt Q8IV48) | -0.221 (active)
14 | EP400 isoform 5 (UniProt Q96L91) | -0.279 (active)
15 | FBXO45 (UniProt P0C2W1) | -0.367 (active)
16 | ERLIN1 (UniProt O75477) | 0.063
17 | ERAL1 (UniProt O75616) | -0.103
18 | FOXK1 (UniProt P85037) | -0.414 (active)

Row | Target | log2 fold change
19 | EEF1A1, A0A087WVQ9 | -0.541 (active)
20 | GAA (UniProt P10253) | -0.176
21 | EBP (UniProt Q15125) | 0.1
22 | FKBP1A (UniProt P62942) | 0.036
23 | ETHE1 (UniProt O95571) | -0.113
24 | EXOC2 (UniProt Q96KP1) | -0.361 (active)
25 | GART (UniProt P22102) | -0.303 (active)
26 | FOXJ3 (UniProt Q9UPW0) | -0.24 (active)
27 | EGLN1 (UniProt Q9GZT9) | -0.395 (active)
28 | FHOD1 (UniProt Q9Y613) | -0.47 (active)
29 | FAM111A (UniProt Q96PZ2) | -0.364
30 | GAPVD1 isoform 6 (UniProt Q14C86) | -0.292 (active)
31 | FYB1 isoform 3 (UniProt O15117) | 0.002
32 | ELAVL4 (UniProt P26378) | -0.402 (active)
33 | FMNL1 isoform 3 (UniProt O95466) | -0.292 (active)
34 | EIF2AK2 (UniProt P19525) | -0.415 (active)
35 | EHD2 (UniProt Q9NZN4) | -0.282 (active)
36 | EXOC3 (UniProt O60645) | -0.221 (active)

compound: O=C(O)c1ccc2c(c1)nc(Nc1cccc(Cl)c1)c1ccncc12 [silmitasertib]; assay: as above
Outline: as §1

Row | Target | log2 fold change
37 | EIF1 (UniProt P41567) | -0.024
38 | EEF1AKNMT (UniProt Q8N6R0) | 0.076
39 | ECI2 (UniProt O75521) | 0.022
40 | FBLL1 (UniProt A6NHQ2) | 0.034
41 | FUBP3 (UniProt Q96I24) | -0.032
42 | DYRK1A (UniProt Q13627) | 0.247 (active)
43 | DYNC1I2 isoform 5 (UniProt Q13409) | 0.03
44 | FARSA (UniProt Q9Y285) | 0.007
45 | EIF2B3 (UniProt Q9NR50) | 0.01
46 | FAM118A (UniProt Q9NWS6) | 0.024
47 | FBXO38 (UniProt Q6PIJ6) | 0.34
48 | EAPP (UniProt Q56P03) | -0.086
49 | ERI1 (UniProt Q8IV48) | -0.035
50 | EP400 isoform 5 (UniProt Q96L91) | 0.024
51 | FBXO45 (UniProt P0C2W1) | 0.127
52 | ERLIN1 (UniProt O75477) | 0.064
53 | ERAL1 (UniProt O75616) | 0.044
54 | FOXK1 (UniProt P85037) | -0.026

Row | Target | log2 fold change
55 | EEF1A1, A0A087WVQ9 | -0.002
56 | GAA (UniProt P10253) | -0.092
57 | EBP (UniProt Q15125) | -0.033
58 | FKBP1A (UniProt P62942) | -0.006
59 | ETHE1 (UniProt O95571) | 0.009
60 | EXOC2 (UniProt Q96KP1) | 0.031
61 | GART (UniProt P22102) | 0.006
62 | FOXJ3 (UniProt Q9UPW0) | 0.114
63 | EGLN1 (UniProt Q9GZT9) | 0.025
64 | FHOD1 (UniProt Q9Y613) | 0.008
65 | FAM111A (UniProt Q96PZ2) | 0.1
66 | GAPVD1 isoform 6 (UniProt Q14C86) | 0.04
67 | FYB1 isoform 3 (UniProt O15117) | -0.021
68 | ELAVL4 (UniProt P26378) | -0.046
69 | FMNL1 isoform 3 (UniProt O95466) | -0.01
70 | EIF2AK2 (UniProt P19525) | 0.038
71 | EHD2 (UniProt Q9NZN4) | 0.073
72 | EXOC3 (UniProt O60645) | 0.03
